Screens as filed in PubChem.
Compounds with a hit are over-represented: about 2.9% of the library has one in this group of screens.
PAFAH1B3 inh – PAFAH1B3 enzyme inhibitors, primary screen, biochemical, fluorescence polarization, human. Platelet-activating factor acetylhydrolase IB subunit alpha1 (Homo sapiens), Q15102. inhibition, % at 3.39 µM. recombinant PAFAH1B3, FP-rhodamine probe. 0.28% of 340,000 active;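 active means inhibition above the screen-wide average of all tested compounds plus 3 SD, cut at about 25% in these data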;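 further: 0% = enzyme with DMSO only and 100% = wells lacking PAFAH1B3 protein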
Target sequence (Q15102 whole entry, looked up): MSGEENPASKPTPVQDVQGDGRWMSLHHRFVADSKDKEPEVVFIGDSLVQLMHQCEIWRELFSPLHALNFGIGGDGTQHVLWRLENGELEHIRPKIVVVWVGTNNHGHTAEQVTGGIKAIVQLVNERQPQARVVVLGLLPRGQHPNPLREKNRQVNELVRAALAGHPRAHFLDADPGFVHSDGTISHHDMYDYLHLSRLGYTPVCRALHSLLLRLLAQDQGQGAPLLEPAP
LYPLA1 counter – LYPLA1 inhibitors, primary screen, counter-screen for PME1 inhibitor project, biochemical, fluorescence polarization, FP-Rh probe ABPP. Acyl-protein thioesterase 1 (Homo sapiens), O75608. recombinant LYPLA1. inhibition, % at 5.9 µM. 0.16% of 320,000 active;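 active means inhibition above the mean of all tested compounds plus 3 SD, set per campaign, cut at about 14% in these data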;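 further: inhibitors block serine hydrolase probe labeling of LYPLA1 so polarization falls; 0% = enzyme with DMSO and 100% = wells lacking LYPLA1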
pPAFAH FP inh – pPAFAH enzyme inhibitors, primary screen, biochemical, fluorescence polarization, human; recombinant pPAFAH, FP-rhodamine probe fluorescence polarization; inhibition, % at 3.39 µM; 1.5% of 330,000 active;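 active means inhibition above the mean inhibition across the screen plus 3 SD, cut at about 25% in these data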;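 further: inhibitors block binding of the rhodamine activity-based probe so polarization drops; 0% = enzyme with DMSO and 100% = wells lacking pPAFAH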
LYPLA2 inh – LYPLA2 inhibitors, primary screen, counter-screen for PME1 inhibitor project, biochemical, fluorescence polarization, FP-Rh probe ABPP. 0.38% of 320,000 active. inhibition, % at 5.9 µM. Acyl-protein thioesterase 2 (Homo sapiens), O95372. recombinant LYPLA2;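 active means inhibition above the screen-wide mean plus 3 SD, limit set per campaign, cut at about 26% in these data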;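 further: 0% = LYPLA2 with DMSO and 100% = wells lacking LYPLA2 enzyme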
PAFAH2 FP inh – PAFAH2 enzyme inhibitors, primary screen, biochemical, fluorescence polarization, human | Platelet-activating factor acetylhydrolase 2, cytoplasmic (Homo sapiens), Q99487 | recombinant PAFAH2, FP-rhodamine activity probe | inhibition, % at 3.39 µM | 0.99% of 340,000 active | AID 492956, 2010;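 active means inhibition above the mean over all tested compounds plus 3 SD, cut at about 30% in these data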;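 further: inhibitors block probe labeling of enzyme so polarization drops; 0% = enzyme with DMSO and 100% = wells lacking PAFAH2 protein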
PAFAH1B2 FP inh – PAFAH1B2 enzyme inhibitors, primary screen, biochemical, fluorescence polarization, human; Platelet-activating factor acetylhydrolase IB subunit alpha2 (Homo sapiens), P68402; recombinant PAFAH1B2, FP-rhodamine activity probe; inhibition, % at 3.39 µM; 1.2% of 340,000 active; AID 492953, 2010;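 active means inhibition above the mean of all tested compounds plus 3 SD, cut at about 24% in these data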;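 further: 0% = enzyme with DMSO and 100% = wells lacking PAFAH1B2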
Target sequence (P68402 whole entry, looked up): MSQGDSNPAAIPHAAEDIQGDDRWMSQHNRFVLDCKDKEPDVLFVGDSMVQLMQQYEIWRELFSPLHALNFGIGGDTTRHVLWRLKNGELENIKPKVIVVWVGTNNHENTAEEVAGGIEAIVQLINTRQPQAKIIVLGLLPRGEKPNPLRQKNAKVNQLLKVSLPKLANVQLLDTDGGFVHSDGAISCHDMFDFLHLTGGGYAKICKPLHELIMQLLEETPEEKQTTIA
PAFAH2 FP conf – PAFAH2 enzyme inhibitors, confirmation, biochemical, fluorescence polarization, human; shares compounds with PAFAH2 FP inh; recombinant PAFAH2, FP-rhodamine activity probe; inhibition, % at 3.39 µM; 65% of 2,300 active; AID 493030, 2011;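 active means mean inhibition over three repeats above a set limit taken from the earlier primary screen, cut at about 30% in these data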;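 further: inhibitor blocks binding of rhodamine activity probe so polarization falls; 0% = enzyme with DMSO and 100% = wells lacking PAFAH2 protein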
Numbers without * were called inactive.

`COc1ccc(/C=C2\SC(c3ccc(C)cc3)=NC2=O)cc1OC` gave PAFAH1B3 inh 7, LYPLA1 counter -4, pPAFAH FP inh -1, LYPLA2 inh 3, PAFAH2 FP inh 27 and PAFAH1B2 FP inh 7.
For CCC1CN(S(=O)(=O)c2ccc3c(c2)NC(=O)CC(=O)N3)c2cc(Cl)ccc2O1 (stereo unspecified) the results were PAFAH1B3 inh 5, LYPLA1 counter -3, pPAFAH FP inh 2, LYPLA2 inh -3, PAFAH2 FP inh 45*, PAFAH1B2 FP inh 11 and PAFAH2 FP conf 20.
COc1ccc(C(=O)OCC(=O)Nc2cccc(S(=O)(=O)N3CCCCCC3)c2)cc1[N+](=O)[O-] was read as PAFAH1B3 inh -2, PAFAH2 FP inh 38*, PAFAH1B2 FP inh -4 and PAFAH2 FP conf 26.
COc1ccc(C(=O)OCC(=O)NC2CCCCCC2)cc1OC was read as PAFAH1B3 inh -1, LYPLA1 counter -1, pPAFAH FP inh 9, LYPLA2 inh 3, PAFAH2 FP inh 93*, PAFAH1B2 FP inh -1 and PAFAH2 FP conf 83*.
CCn1c(C)nc2cc(C(=O)NNS(=O)(=O)c3c(F)cc(F)c(Cl)c3F)ccc21 was read as PAFAH1B3 inh 2, LYPLA1 counter 7, pPAFAH FP inh -2, LYPLA2 inh 11, PAFAH2 FP inh 4 and PAFAH1B2 FP inh -1.
Screening Cc1noc(C)c1C(=O)OCC(=O)Nc1cccc(S(=O)(=O)N(C)C)c1 returned PAFAH1B3 inh 1, LYPLA1 counter 4, pPAFAH FP inh 0, LYPLA2 inh 4, PAFAH2 FP inh 4 and PAFAH1B2 FP inh 1.
For CCOCc1c(C(=O)OCC(=O)Nc2ccc(C)c(S(=O)(=O)N(C)C)c2)oc2ccccc12 the results were PAFAH1B3 inh 4, LYPLA1 counter -11, pPAFAH FP inh 2, LYPLA2 inh -27, PAFAH2 FP inh 58*, PAFAH1B2 FP inh 6 and PAFAH2 FP conf 45*.
O=[N+]([O-])c1ccc(SCCc2ccncc2)cc1 was read as PAFAH1B3 inh 6, LYPLA1 counter 0, pPAFAH FP inh 5, LYPLA2 inh 9, PAFAH2 FP inh 34*, PAFAH1B2 FP inh 5 and PAFAH2 FP conf 7.
CCOc1cc(/C=C2\C(=N)N3N=C(S(C)(=O)=O)SC3=NC2=O)ccc1OCCOc1cccc(OC)c1 was read as PAFAH1B3 inh -13, LYPLA1 counter -17, pPAFAH FP inh 4, LYPLA2 inh -11, PAFAH2 FP inh -25 and PAFAH1B2 FP inh -4.
For O=C(COC(=O)C1C2CC3OC(=O)C1C3C2)Nc1ccc(F)cc1 (stereo unspecified) the results were PAFAH1B3 inh 12, LYPLA1 counter -2, pPAFAH FP inh 3, LYPLA2 inh -3, PAFAH2 FP inh 78*, PAFAH1B2 FP inh -6 and PAFAH2 FP conf 69*.
Screening CCc1ccc(C(=O)OCC(=O)N2CCCCCC2)cc1 returned PAFAH1B3 inh 2, LYPLA1 counter -3, pPAFAH FP inh -4, LYPLA2 inh -7, PAFAH2 FP inh 38*, PAFAH1B2 FP inh -1 and PAFAH2 FP conf 18.
`COc1ccc(NC(=O)Cn2c([N+](=O)[O-])cnc2C)cc1Cl` gave PAFAH1B3 inh 7, LYPLA1 counter -1, pPAFAH FP inh 4, LYPLA2 inh 24, PAFAH2 FP inh 2 and PAFAH1B2 FP inh 1.
For CCCCCn1nc(C(=O)OCc2nc(N)nc(Nc3ccccc3)n2)c2ccccc2c1=O the results were PAFAH1B3 inh -1, pPAFAH FP inh -4, PAFAH2 FP inh -6 and PAFAH1B2 FP inh -1.
For O=C(NC(=S)NNC(=O)c1ccccc1O)c1cccs1 the results were PAFAH1B3 inh 15, LYPLA1 counter -6, pPAFAH FP inh 13, LYPLA2 inh 0, PAFAH2 FP inh 45*, PAFAH1B2 FP inh 4 and PAFAH2 FP conf 36*.
For CCCCOC(=O)Nc1cccc(Cl)c1C the results were PAFAH1B3 inh 11, LYPLA1 counter -2, pPAFAH FP inh 7, LYPLA2 inh -5, PAFAH2 FP inh -4 and PAFAH1B2 FP inh 4.
Screening O=c1cc(CSc2nnnn2-c2ccccc2)nc(Nc2ccc(F)cc2)[nH]1 returned PAFAH1B3 inh -4, LYPLA1 counter -2, pPAFAH FP inh 6, LYPLA2 inh -3, PAFAH2 FP inh -1 and PAFAH1B2 FP inh 2.
Screening COc1ccc(Cl)cc1NC(=O)CN(C)S(=O)(=O)c1cccs1 returned PAFAH1B3 inh 13, LYPLA1 counter -2, pPAFAH FP inh 8, LYPLA2 inh -4, PAFAH2 FP inh -8 and PAFAH1B2 FP inh 6.
For CC(C)N(Cc1ccccc1)C(=O)CN1C(=O)COc2ccc(S(=O)(=O)N3CCCCCC3)cc21 the results were PAFAH1B3 inh 0, LYPLA1 counter 2, pPAFAH FP inh 3, LYPLA2 inh 7, PAFAH2 FP inh -2 and PAFAH1B2 FP inh 5.
Screening COc1cc2c(cc1OC)-c1cc(N3CCc4ccccc43)nc(=O)n1CC2 returned PAFAH1B3 inh 2, LYPLA1 counter -8, pPAFAH FP inh -1, LYPLA2 inh 0, PAFAH2 FP inh 53*, PAFAH1B2 FP inh 3 and PAFAH2 FP conf 41*.
Screening CC1(C)Cc2cccc(OCC(=O)OCC(=O)c3ccccc3)c2O1 returned PAFAH1B3 inh 2, LYPLA1 counter 0, pPAFAH FP inh 7, LYPLA2 inh -2, PAFAH2 FP inh -6 and PAFAH1B2 FP inh 3.
For O=C(N/N=C/c1cc([N+](=O)[O-])ccc1O)C1C2CCCCC21 (stereo unspecified) the results were LYPLA1 counter -3, pPAFAH FP inh 4 and LYPLA2 inh 0.
For COc1ccc(/C=C/C(=O)OCC(=O)NC2CCCC2)cc1 the results were PAFAH1B3 inh -1, LYPLA1 counter 1, pPAFAH FP inh 8, LYPLA2 inh 6, PAFAH2 FP inh 83*, PAFAH1B2 FP inh -3 and PAFAH2 FP conf 86*.
Screening O=C(COC(=O)c1ccccc1F)Nc1cccnc1Cl returned PAFAH1B3 inh -11, LYPLA1 counter 0, pPAFAH FP inh 5, LYPLA2 inh 3, PAFAH2 FP inh 35*, PAFAH1B2 FP inh 0 and PAFAH2 FP conf 16.
